# Publication PMC8384837, “Expanding the binding specificity for RNA recognition by a PUF domain”
# Substitutions are numbered along the chain they refer to.
# Legend:
# Assay in all cases: yeast three-hybrid, YBZ-1, SC-Leu-His + 0.5 mM 3-AT, 4 days
# Details in all cases: tags: N-Gal4 AD-HA kept; label: inside an RPR1-promoter hybrid RNA with tandem MS2 sites; ssRNA
# PUM1 PUF domain R6-HHS = target: T1, PUM1 PUF domain R6-HHS (Homo sapiens, UniProt Q14671 828-1176, N1043H;Y1044H;Q1047S)
# T1 sequence: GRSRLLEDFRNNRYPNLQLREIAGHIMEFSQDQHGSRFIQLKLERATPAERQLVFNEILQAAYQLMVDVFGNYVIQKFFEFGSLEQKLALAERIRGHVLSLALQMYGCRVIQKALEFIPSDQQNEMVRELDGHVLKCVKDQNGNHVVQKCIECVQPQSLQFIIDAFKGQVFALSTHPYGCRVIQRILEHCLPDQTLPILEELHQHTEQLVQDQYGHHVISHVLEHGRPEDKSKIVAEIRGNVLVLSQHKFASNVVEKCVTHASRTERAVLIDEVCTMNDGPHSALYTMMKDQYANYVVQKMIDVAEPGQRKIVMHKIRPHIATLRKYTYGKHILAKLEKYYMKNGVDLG
# How it was run: (§1)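 Sequencing with Illumina followed PCR amplification of the repeat regions from transformants grown four days on SC-Leu (input) or SC-Leu-His + 0.5 mM 3-AT (selection). The transformants were strain YBZ-1 with a LexA–MS2 coat fusion and a HIS3 reporter, carrying Pumilio-1 PUF domain libraries and matching RNA elements. The interaction score is the log change in variant frequency from input to selection, computed in log2 with a pseudocount of 1 for absent variants.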
# PUM1 PUF domain R6-NFW = target: T2, PUM1 PUF domain R6-NFW (Homo sapiens, UniProt Q14671 828-1176, Y1044F;Q1047W)
# T2 sequence: T1 sequence with H216N, H217F, S220W
# How it was run: as §1
# PUM1 PUF domain R3-GFW = PUM1 PUF domain R3-GFW (Homo sapiens, UniProt Q14671 828-1176, C935G;R936F;Q939W)
# How it was run: as §1
# PUM1 PUF domain R8-HYN = PUM1 PUF domain R8-HYN (Homo sapiens, UniProt Q14671 828-1176, N1122H;Q1126N)
# How it was run: as §1
# PUM1 PUF domain R4-SNG = PUM1 PUF domain R4-SNG (Homo sapiens, UniProt Q14671 828-1176, N971S;H972N;Q975G)
# How it was run: as §1
# PUM1 PUF domain R4-TPS = PUM1 PUF domain R4-TPS (Homo sapiens, UniProt Q14671 828-1176, N971T;H972P;Q975S)
# How it was run: as §1
# PUM1 PUF domain R3-SHA = PUM1 PUF domain R3-SHA (Homo sapiens, UniProt Q14671 828-1176, C935S;R936H;Q939A)
# How it was run: as §1
# PUM1 PUF domain R4-EHL = PUM1 PUF domain R4-EHL (Homo sapiens, UniProt Q14671 828-1176, N971E;Q975L)
# How it was run: as §1
# PUM1 PUF domain R6-LWC = target: T3, PUM1 PUF domain R6-LWC (Homo sapiens, UniProt Q14671 828-1176, N1043L;Y1044W;Q1047C)
# T3 sequence: T1 sequence with H216L, H217W, S220C
# How it was run: as §1
# PUM1 PUF domain R3-TFW = PUM1 PUF domain R3-TFW (Homo sapiens, UniProt Q14671 828-1176, C935T;R936F;Q939W)
# How it was run: as §1
# PUM1 PUF domain R6-GFC = target: T4, PUM1 PUF domain R6-GFC (Homo sapiens, UniProt Q14671 828-1176, N1043G;Y1044F;Q1047C)
# T4 sequence: T1 sequence with H216G, H217F, S220C
# How it was run: as §1
# PUM1 PUF domain R5-RCC = PUM1 PUF domain R5-RCC (Homo sapiens, UniProt Q14671 828-1176, C1007R;R1008C;Q1011C)
# How it was run: as §1
# PUM1 PUF domain R8-RWI = PUM1 PUF domain R8-RWI (Homo sapiens, UniProt Q14671 828-1176, N1122R;Y1123W;Q1126I)
# How it was run: as §1
# PUM1 PUF domain R4-DYA = PUM1 PUF domain R4-DYA (Homo sapiens, UniProt Q14671 828-1176, N971D;H972Y;Q975A)
# How it was run: as §1
# PUM1 PUF domain R1-KIL = PUM1 PUF domain R1-KIL (Homo sapiens, UniProt Q14671 828-1176, S863K;R864I;Q867L)
# How it was run: as §1
# PUM1 PUF domain R7-LTL = PUM1 PUF domain R7-LTL (Homo sapiens, UniProt Q14671 828-1176, S1079L;N1080T;E1083L)
# How it was run: as §1
sequence,measurement,setting,value
GGCUAGAACUAGUGGAUCCCCCGGCGCCCGGCGGCUCGAGCCCGGGUAAGUGUAAAUAGUCUGCAUGCCGCCGGGCGCCAUGCCUGCAGGUCGACUCUAGAAAACAUG,binding signal,PUM1 PUF domain R6-HHS,4.38 log2 enrichment (interaction score)
same,binding signal,PUM1 PUF domain R6-NFW,2.25 log2 enrichment (interaction score)
same,binding signal,PUM1 PUF domain R3-GFW,5.77 log2 enrichment (interaction score)
same,binding signal,PUM1 PUF domain R8-HYN,2.92 log2 enrichment (interaction score)
same,binding signal,PUM1 PUF domain R4-SNG,1.17 log2 enrichment (interaction score)
same,binding signal,PUM1 PUF domain R4-TPS,3 log2 enrichment (interaction score)
same,binding signal,PUM1 PUF domain R3-SHA,4.29 log2 enrichment (interaction score)
same,binding signal,PUM1 PUF domain R4-EHL,3.16 log2 enrichment (interaction score)
same,binding signal,PUM1 PUF domain R6-LWC,5.46 log2 enrichment (interaction score)
same,binding signal,PUM1 PUF domain R3-TFW,4.12 log2 enrichment (interaction score)
same,binding signal,PUM1 PUF domain R6-GFC,2.74 log2 enrichment (interaction score)
GGCUAGAACUAGUGGAUCCCCCGGCGCCCGGCGGCUCGAGCCCGGGUAAGUGUCAAUAGUCUGCAUGCCGCCGGGCGCCAUGCCUGCAGGUCGACUCUAGAAAACAUG,binding signal,PUM1 PUF domain R5-RCC,4.34 log2 enrichment (interaction score)
GGCUAGAACUAGUGGAUCCCCCGGCGCCCGGCGGCUCGAGCCCGGGUAAGCGUAAAUAGUCUGCAUGCCGCCGGGCGCCAUGCCUGCAGGUCGACUCUAGAAAACAUG,binding signal,PUM1 PUF domain R8-RWI,5.86 log2 enrichment (interaction score)
GGCUAGAACUAGUGGAUCCCCCGGCGCCCGGCGGCUCGAGCCCGGGUAAGUGUAUAUAGUCUGCAUGCCGCCGGGCGCCAUGCCUGCAGGUCGACUCUAGAAAACAUG,binding signal,PUM1 PUF domain R4-SNG,3.22 log2 enrichment (interaction score)
same,binding signal,PUM1 PUF domain R4-DYA,7.28 log2 enrichment (interaction score)
GGCUAGAACUAGUGGAUCCCCCGGCGCCCGGCGGCUCGAGCCCGGGUAAGUGUAAAUCGUCUGCAUGCCGCCGGGCGCCAUGCCUGCAGGUCGACUCUAGAAAACAUG,binding signal,PUM1 PUF domain R1-KIL,2.59 log2 enrichment (interaction score)
GGCUAGAACUAGUGGAUCCCCCGGCGCCCGGCGGCUCGAGCCCGGGUAAGUGUACAUAGUCUGCAUGCCGCCGGGCGCCAUGCCUGCAGGUCGACUCUAGAAAACAUG,binding signal,PUM1 PUF domain R4-TPS,4.18 log2 enrichment (interaction score)
same,binding signal,PUM1 PUF domain R4-EHL,1.89 log2 enrichment (interaction score)
GGCUAGAACUAGUGGAUCCCCCGGCGCCCGGCGGCUCGAGCCCGGGUAAGUUUAAAUAGUCUGCAUGCCGCCGGGCGCCAUGCCUGCAGGUCGACUCUAGAAAACAUG,binding signal,PUM1 PUF domain R7-LTL,4.96 log2 enrichment (interaction score)
